Measurements reported in ChEMBL document CHEMBL1201862, “PubChem BioAssay data set” (2004).
About 2,100 (0.53%) of roughly 400,000 compounds were called active. Another 14% or so got no clear call; they are omitted. The rule behind the calls is not given here. Shown is part of a subset that was picked to be rich in actives.

target: Ataxin-2 (Homo sapiens) (UniProt Q99700); experiment: qHTS for Inhibitors of ATXN expression.; assay type: functional
Sequence (Q99700 whole entry): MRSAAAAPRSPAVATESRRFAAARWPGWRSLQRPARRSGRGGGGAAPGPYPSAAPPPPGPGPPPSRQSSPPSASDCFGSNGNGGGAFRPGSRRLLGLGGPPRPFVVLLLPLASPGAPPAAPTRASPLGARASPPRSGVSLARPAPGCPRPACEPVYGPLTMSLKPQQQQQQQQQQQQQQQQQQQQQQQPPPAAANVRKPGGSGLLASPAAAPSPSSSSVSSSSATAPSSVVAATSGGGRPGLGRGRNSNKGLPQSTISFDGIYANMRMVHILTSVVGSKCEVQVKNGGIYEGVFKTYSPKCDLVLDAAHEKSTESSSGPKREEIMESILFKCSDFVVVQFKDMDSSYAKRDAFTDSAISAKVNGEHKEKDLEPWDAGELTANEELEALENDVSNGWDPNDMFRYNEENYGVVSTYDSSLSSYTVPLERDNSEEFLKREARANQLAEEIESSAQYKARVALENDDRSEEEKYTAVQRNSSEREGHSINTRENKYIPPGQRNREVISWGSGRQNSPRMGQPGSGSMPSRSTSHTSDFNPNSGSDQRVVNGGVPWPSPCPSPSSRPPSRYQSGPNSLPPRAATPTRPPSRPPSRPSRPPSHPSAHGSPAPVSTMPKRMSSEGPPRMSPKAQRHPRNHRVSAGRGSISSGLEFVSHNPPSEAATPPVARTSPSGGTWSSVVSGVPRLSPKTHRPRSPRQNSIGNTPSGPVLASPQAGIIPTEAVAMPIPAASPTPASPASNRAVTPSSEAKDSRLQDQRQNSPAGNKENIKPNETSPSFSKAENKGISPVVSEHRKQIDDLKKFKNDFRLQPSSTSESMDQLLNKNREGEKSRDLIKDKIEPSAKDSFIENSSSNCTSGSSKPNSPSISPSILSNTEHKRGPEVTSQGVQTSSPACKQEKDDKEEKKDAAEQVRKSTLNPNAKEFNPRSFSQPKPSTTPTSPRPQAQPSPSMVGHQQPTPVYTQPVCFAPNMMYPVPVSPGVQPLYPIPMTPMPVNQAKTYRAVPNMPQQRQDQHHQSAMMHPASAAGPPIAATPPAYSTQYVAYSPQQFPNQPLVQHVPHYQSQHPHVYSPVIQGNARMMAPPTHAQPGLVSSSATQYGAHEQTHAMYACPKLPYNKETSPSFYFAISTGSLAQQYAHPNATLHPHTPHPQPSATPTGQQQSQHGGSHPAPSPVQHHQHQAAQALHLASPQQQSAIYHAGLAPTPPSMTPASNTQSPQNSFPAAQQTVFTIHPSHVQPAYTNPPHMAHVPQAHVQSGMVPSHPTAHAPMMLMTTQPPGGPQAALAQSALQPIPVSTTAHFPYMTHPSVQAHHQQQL

Row | SMILES | Potency
1 | Cc1cc(C)c(S(=O)(=O)NCc2ccc3c(c2)OCO3)c(C)c1 | inactive
2 | CC(=O)Nc1cccc(C(=O)NC2CCCc3c2cnn3-c2ccc(C(C)(C)C)cc2)c1 (configuration not stated) | 8.91 µM (active)
3 | COc1ccc(OC)c(NC(=O)C(C)Oc2ccc(Br)cc2)c1 (configuration not stated) | inactive
4 | Cc1ccccc1CSc1nnc(-c2cnccn2)n1C | inactive
5 | COc1ccccc1N1CCN(c2nc(CNC(=O)c3ccc4c(c3)OCO4)nc3ccccc23)CC1 | 28.2 µM (active)
6 | COCCN(CCOC)Cc1c(O)ccc2c1O/C(=C\c1ccco1)C2=O | inactive
7 | CCOC(=O)c1ccc(NC(=O)COc2ccccc2CNCCc2ccccc2)cc1 | 29.9 µM (active)
8 | Cc1ccc2nc3c(cc(C(=O)NCCCn4ccnc4)n3C)c(=O)n2c1 | inactive
9 | Cc1ccc(S(=O)(=O)N2CCN(C(=O)COC(=O)Cc3ccc(Cl)cc3)CC2)c(C)c1 | inactive
10 | O=C(/C=C/c1ccc([N+](=O)[O-])cc1)c1ccccc(=O)c1O | 13.4 µM (active)
11 | CCCCNC(=O)c1ccc(Cn2c(=S)[nH]c3c([nH]c4ccc(OC)cc43)c2=O)cc1 | 39.8 µM (active)
12 | N#Cc1ccc(OCC(O)CS(=O)(=O)c2ccc(F)cc2)cc1 (configuration not stated) | inactive
13 | O=[N+]([O-])c1cncc([N+](=O)[O-])c1Nc1cccc(O)c1 | 22.4 µM (active)
14 | O=C(O)CCSc1nnc(CNc2ccc(Cl)cc2)n1Cc1ccccc1 | inactive
15 | CCc1cc(=O)oc2c(CNCc3ccc(OC)cc3OC)c(O)c(Cl)cc12 | inactive
16 | CCCCCNCC(=O)Nc1cccc(C(=O)Nc2cccc(C(F)(F)F)c2)c1 | 26.7 µM (active)
17 | COc1cccc(N(CC(=O)N2CCCCCC2)S(C)(=O)=O)c1 | inactive
18 | CCCc1sc(N/N=C/c2ccccn2)nc1-c1ccc(Br)cc1 | 17.8 µM (active)
19 | OCCN(CCO)c1nc(N2CCCCC2)c2nc(N(CCO)CCO)nc(N3CCCCC3)c2n1 | inactive
20 | CCCCCn1c(=O)[nH]c2cc(C(=O)NCCCN3CCCCC3C)ccc2c1=O (configuration not stated) | inactive
21 | COc1ccccc1C(=O)Nc1cccc(N2CCC(NCc3cnn(-c4ccccc4)n3)CC2)c1 | 28.2 µM (active)
22 | COC(=O)c1cc(NC(=O)CN2CCN(C(C)=O)CC2)cc(C(=O)OC)c1 | inactive
23 | COc1ccccc1-c1ccc(/C=C2\C=CC(=O)O2)o1 | inactive
24 | Cc1ccc2nc3c(cc2c1)c(NC(=O)C(C)(C)C)nn3CC(C)C | inactive
25 | C=CC[C@H](CC(=O)N(CCO)Cc1ccccc1)C(=O)NC[C@@H](OC(=O)[C@@H](CC=C)Cc1ccc(F)cc1)c1ccccc1 | 28.2 µM (active)

Row | SMILES | Potency
26 | CCC(C)Nc1ccc(NC(C)CC)cc1 (configuration not stated) | 31.6 µM (active)
27 | COCCCNC(=O)CN1C(=O)c2cccc3cccc1c23 | inactive
28 | Cc1ccc(Nc2cc(C)c(O)c(C)c2)cc1 | inactive
29 | CN1CCN(c2ccc(S(=O)(=O)N3CCCCC3)cc2NC(=O)c2cccc([N+](=O)[O-])c2)CC1 | inactive
30 | O=c1c(O)c(-c2cccs2)oc2ccccc12 | inactive
31 | COc1ccc(NC(=O)CSc2ccc3c4c(cccc24)C(=O)c2ccccc2-3)cc1 | 22.4 µM (active)
32 | CCc1ccc(/C=C(/C#N)c2nc(-c3ccc(C)cc3)cs2)cc1 | inactive
33 | CCc1cc(=O)oc2c(CN3CCN(C)CC3)c(O)c(Cl)cc12 | inactive
34 | Cc1ccc(CNC(=O)CN(c2ccc(C(C)C)cc2)S(=O)(=O)c2c(C)n[nH]c2C)cc1 | 35.5 µM (active)
35 | O=C(NCC(O)c1ccc([N+](=O)[O-])cc1)C1CCCCC1 (configuration not stated) | inactive
36 | Cn1c(Cl)c(/C=N/OC(=O)C2CC2)c2ccccc21 | inactive
37 | Cc1csc(NC(=O)c2c(-c3ccccc3)noc2C)n1 | inactive
38 | O=C(c1cnn(-c2ccc(Cl)cc2)c1)c1ccccc1O | inactive
39 | O=C(C1=CC=CN2CCS(=O)(=O)N=C12)N1CCN(c2cccc(Cl)c2)CC1 | inactive
40 | CC(=O)N1CCCc2cc(S(=O)(=O)N(C)CC(=O)Nc3ccccc3)ccc21 | inactive
41 | CN(C)CCOC1(Cc2ccc(F)cc2)CCC(C(C)(C)C)CC1 (configuration not stated) | 21.2 µM (active)
42 | CCN(C(=O)COC(=O)c1cc(-c2ccc(C)o2)nc2ccccc12)C1CCS(=O)(=O)C1 (configuration not stated) | inactive
43 | CCOc1ccc(N2C(=O)/C(=C/Nc3ccnn3Cc3ccncc3)c3ccccc3C2=O)cc1 | inactive
44 | Oc1cnnc(Nc2ccc(Nc3ccccc3)cc2)n1 | inactive
45 | O=C(O)c1ccc(C=C(c2nc3ccccc3s2)c2nc3ccccc3s2)cc1 | inactive
46 | COc1ccc(CCN2C(=O)COc3ccccc3C2C(=O)Nc2ccc3c(c2)OCCO3)cc1OC (configuration not stated) | 25.1 µM (active)
47 | Cc1ccc(NN2C(=O)C=C(c3ccc(Cl)cc3)C2=O)cc1 | 28.2 µM (active)
48 | CS(=O)(=O)c1sc2nc(-c3ccccc3)cc(-c3ccccc3)c2c1N | inactive
49 | COC(=O)C=C1CCC2C3CCC4=CC(=O)C(Br)CC4(C)C3C(=O)CC12C (configuration not stated) | 31.6 µM (active)
50 | NC(CCc1ccccc1)c1csc(NC(=O)Nc2cccc(C(F)(F)F)c2)n1 (configuration not stated) | 39.8 µM (active)

Row | SMILES | Potency
51 | Cc1cccn2c(=O)c3cc(C(=O)NCc4ccc(F)cc4)c(=N)n(CC4CCCO4)c3nc12 (configuration not stated) | inactive
52 | O=C(Nc1cccc(Cl)c1)Nc1nnc(-c2ccncc2)s1 | 12.6 µM (active)
53 | COc1ccc(OC)c(S(=O)(=O)Nc2ccc3c(c2)OCCO3)c1 | inactive
54 | COc1ccc(C(=O)Nc2ccc(S(=O)(=O)Nc3nccc(C)n3)cc2)cc1[N+](=O)[O-] | inactive
55 | Cc1ccc(C(=O)NC(=S)NCc2ccccc2)cc1Br | inactive
56 | COc1ccc(CC(N)c2csc(NC(=O)Nc3ccccc3-c3ccccc3)n2)cc1 (configuration not stated) | 39.8 µM (active)
57 | CCSc1ccccc1C(=O)Nc1nc(O)c2ccccc2n1 | inactive
58 | COc1cc(/C=C/C(=O)c2ccc3c(c2)OCO3)cc(Cl)c1O | inactive
59 | O=C1/C(=C/c2cccc(Cl)c2)CSc2sccc21 | inactive
60 | Cc1csc(N=C(S)Nc2cccc(Cl)c2)n1 | 25.1 µM (active)
61 | OC(CNc1ccccc1)Cn1ccc2ccccc21 (configuration not stated) | inactive
62 | CC(=O)Nc1nnc(COc2ccc(Cl)cc2)s1 | inactive
63 | C=CCNC(=S)Nc1cccc(NC(=S)NCC=C)c1 | inactive
64 | COc1cccc(NC(=O)C(=O)NCC2CCCN2S(=O)(=O)c2cccs2)c1 (configuration not stated) | inactive
65 | COCc1cc(C)nc2sc(C(=O)Nc3ccc(C(C)=O)cc3)c(N)c12 | inactive
66 | O=C(Nc1ccccc1)c1nsnc1C(=O)Nc1ccccc1 | inactive
67 | CC(C)=CCc1c2c(c3occ(-c4ccc(O)cc4)c(=O)c3c1O)C=CC(C)(C)O2 | 25.1 µM (active)
68 | CC(C)N1CCc2c(sc(NC(=O)c3cc(-c4cccs4)nc4ccccc34)c2C(N)=O)C1 | 33.6 µM (active)
69 | OC1(c2ccc(Cl)c(Cl)c2)C[n+]2ccccc2N1Cc1ccccc1 (configuration not stated) | 28.2 µM (active)
70 | COc1ccc(/C=N/NC(=O)c2[nH]c3ccc(Cl)cc3c2-c2ccccc2)c(C(=O)O)c1OC | inactive
71 | O=C(O)c1cc([N+](=O)[O-])ccc1-c1ccc([N+](=O)[O-])cc1C(=O)O | inactive
72 | CCN(CC)c1ccc2cc(S(=O)(=O)c3ccc(C)cc3)c(=O)oc2c1 | inactive
73 | Oc1ccccc1/C=N/n1c(S)nnc1COc1ccccc1 | inactive
74 | C=C1C(=O)[C@]23C[C@H]1CC[C@H]2[C@]1(C)[C@@H](O)CC[C@@](C)(C(=O)O)[C@H]1C[C@@H]3O | 12.6 µM (active)
75 | CCC(=O)NC(=S)Nc1ccc(S(=O)(=O)NC2CCCCC2)cc1 | inactive

Row | SMILES | Potency
76 | FC(F)(F)c1cc(CCN2CCNC[C@@H]2CC2CCCCC2)cc(C(F)(F)F)c1 | 20 µM (active)
77 | CCC/C(C#Cc1ccc(N(C)C)cc1)=C1/c2ccccc2C(=O)N1c1ccccc1 | inactive
78 | CC(C)CC(COCc1cccc(C(F)(F)F)c1)N1CCN(C(=O)c2cccc(C(F)(F)F)c2)CCC1=O (configuration not stated) | 31.6 µM (active)
79 | CCOC(=O)Nc1ccc2c3c(cccc13)-c1ccccc1-2 | inactive
80 | O=S(=O)(NNc1ncc(C(F)(F)F)cc1Cl)c1ccc(F)cc1F | inactive
81 | Cc1cc(C)cc(NC(=O)c2sc3nc(C)cc(C)c3c2N)c1 | inactive
82 | Cc1cccc(OCc2n(C)c3ccccc3[n+]2CC(=O)OC2CC(C)CCC2C(C)C)c1 (configuration not stated) | 35.5 µM (active)
83 | COc1ccc(C(=O)OCC(=O)c2c[nH]c3ccccc23)c(OC)c1 | inactive
84 | COc1ccc(Sc2ccc(-c3nc4cnccn4c3NC3CCCCC3)cc2OC)cc1 | inactive
85 | COc1ccc(C2=CSC3=NCCN23)cc1Br | inactive
86 | COC(=O)c1c(NC(=S)NC(=O)c2ccco2)sc2c1CCCC2 | inactive
87 | O=C(N/N=C/c1cccnc1)c1ccccc1OCc1ccc(Br)cc1 | inactive
88 | O=C(Cc1ccc(Br)cc1)N(Cc1ccccc1)c1ccccn1 | inactive
89 | CC(NC(=O)c1cc2c(=O)n3ccccc3nc2n(CC2CCCO2)c1=N)c1ccccc1 (configuration not stated) | inactive
90 | Fc1ccc(-c2nc3cnccn3c2NC2CCCC2)cc1 | inactive
91 | CCc1ccc(C2c3c(-c4cc(C)ccc4O)n[nH]c3C(=O)N2Cc2cccnc2)cc1 (configuration not stated) | 39.8 µM (active)
92 | Cc1cc(C)c2c(N)c(C(=O)N/N=C/c3cccs3)sc2n1 | inactive
93 | O=S(=O)([N-]c1nc2ccccc2nc1-[n+]1ccn(Cc2ccccc2)c1)c1ccc(Cl)cc1 | inactive
94 | CCOc1ccc(C(CC(=O)O)NC(=O)C(c2ccccc2)c2ccccc2)cc1OC (configuration not stated) | inactive
95 | N#Cc1ccccc1Cn1cc(/C=N/Nc2ccc([N+](=O)[O-])cn2)c2ccccc21 | inactive
96 | O=C1NCCCC1C(=O)N/N=C/c1ccc(Cl)cc1 (configuration not stated) | inactive
97 | COCCCn1c(N)c(-c2nc3ccccc3n2C)c2nc3ccccc3nc21 | inactive
